Results as given in PubChem BioAssay.
Inconclusive results are not listed. Activity calls are given as the source filed them.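 How the source made its calls, unless noted: active means inhibition above 54%, about 3 SD of non-fluorescent compounds; inactive means the rest.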

How the values were obtained:
[1] = rapamycin-like changes in RPL19A-GFP expression – cell-based, S. cerevisiae, multiplex flow cytometry, primary screen (AID 1862; in the data active means percent of DMSO control GFP below about 86%;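 further: lower values mimic rapamycin by blocking the RPL19A rise seen in DMSO cells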); settings: S. cerevisiae RPL19A-GFP strain, flow cytometry fluorescence, 3 h; at 10 µM; stronger effect = lower value
[2] = TOR pathway GLN3 branch reporter MEP2-GFP changes – S. cerevisiae, multiplex flow cytometry, primary screen (AID 1867;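 active means GFP response, as percent of the DMSO control, above the screen-wide mean plus 3 SD, about 139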;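 further: median GFP channel fluorescence of barcode-gated MEP2-GFP cells measured by flow cytometry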); settings: S. cerevisiae MEP2-GFP strain, 3 h, at 10 µM, stronger effect = higher value, 100% means same as DMSO wells
[3] = TOR pathway RTG branch CIT2 reporter changes – S. cerevisiae, GFP fusion, multiplex flow cytometry, primary screen (AID 1870;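 active means percent response above a set limit, the screen-wide mean plus 3 SD, cut at about 130% in these data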;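 further: barcoded CIT2-GFP strain pooled with four other GFP strains with rapamycin as positive control; median GFP fluorescence per well over plate mean of DMSO wells so 100% = DMSO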); settings: S. cerevisiae CIT2-GFP expression, 3 h, at 10 µM, stronger effect = higher value
[4] = TOR pathway LAP4-GFP level changes – S. cerevisiae, multiplex flow cytometry, primary screen (AID 1873;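 active means GFP signal, as percent of the solvent control, above the screen mean plus 3 SD, about 149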); settings: S. cerevisiae LAP4-GFP expression, 3 h, at 10 µM, stronger effect = higher value
[5] = yeast AGP1-GFP level changes, GLN3 branch – cell-based, multiplex flow cytometry, S. cerevisiae, primary screen (AID 1887;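 active means GFP signal above the screen-wide mean plus 3 SD, that is over about 124.5% of the solvent control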;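 further: AGP1-GFP fusion strain of S. cerevisiae within a five-strain barcoded multiplex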); settings: 3 h, at 10 µM, stronger effect = higher value
[6] = reduced mouse 2C T cell binding to pMHC/ICAM-1 vesicles – MLPCN validation set, flow cytometry, LFA-1/ICAM-1 modulator project, pilot screen (AID 2523;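 active means response below a set limit, under 55% cells CD8-positive and vesicle-bound, and CD8 cells' 90th-percentile brightness under 279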;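 on vesicle binding response: mean PE anti-B7-1 fluorescence of CD8+ cells relative to row control; 100% = QL9-loaded vesicles with DMSO vehicle in the same plate row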); settings: 2C mouse CD8+ T cells, at 7 µM, stronger effect = lower value; double positive events: measured here: CD8+/vesicle+ event percentage
[7] = target: Integrin beta-1 (Homo sapiens) + Integrin alpha-4 (Homo sapiens) (UniProt P13612+P05556); assay: alpha4beta1 integrin LIBS antibody binding reduction – U937 cells, HUTS-21 mAb, flow cytometry, validation set, VLA-4 allosteric modulator project, pilot screen (AID 2674;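 active means inhibition above 50%, about 3 SD of the validation set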;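 further: antibody binding induced by the VLA-4 ligand LDV present at three times its Kd; 0% = LDV ligand with antibody and no compound and 100% = antibody without LDV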); settings: HUTS-21 LIBS mAb binding, at 6.7 µM, stronger effect = higher value, binding induced by LDV ligand
Integrin beta-1 (Homo sapiens) + Integrin alpha-4 (Homo sapiens), sequence (P05556 whole entry, looked up): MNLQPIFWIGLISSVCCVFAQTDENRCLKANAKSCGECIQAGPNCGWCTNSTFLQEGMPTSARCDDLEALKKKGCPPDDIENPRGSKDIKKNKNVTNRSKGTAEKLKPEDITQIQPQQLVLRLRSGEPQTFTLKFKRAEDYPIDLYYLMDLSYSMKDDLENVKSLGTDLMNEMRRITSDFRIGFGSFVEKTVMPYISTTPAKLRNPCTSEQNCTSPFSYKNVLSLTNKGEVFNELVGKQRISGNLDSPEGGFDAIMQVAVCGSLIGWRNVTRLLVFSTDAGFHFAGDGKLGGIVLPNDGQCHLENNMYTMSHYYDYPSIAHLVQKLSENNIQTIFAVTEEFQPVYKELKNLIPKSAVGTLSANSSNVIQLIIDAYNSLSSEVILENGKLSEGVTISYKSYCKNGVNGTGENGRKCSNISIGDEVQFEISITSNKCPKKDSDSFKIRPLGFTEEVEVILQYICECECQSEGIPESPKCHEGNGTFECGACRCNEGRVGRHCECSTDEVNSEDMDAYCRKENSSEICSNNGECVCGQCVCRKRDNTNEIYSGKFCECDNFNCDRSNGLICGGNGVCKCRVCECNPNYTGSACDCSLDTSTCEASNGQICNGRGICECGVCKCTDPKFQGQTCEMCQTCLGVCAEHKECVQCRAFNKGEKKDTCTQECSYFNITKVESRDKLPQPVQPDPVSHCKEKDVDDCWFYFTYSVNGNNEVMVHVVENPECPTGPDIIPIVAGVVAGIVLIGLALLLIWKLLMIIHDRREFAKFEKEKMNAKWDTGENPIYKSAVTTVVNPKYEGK
Integrin beta-1 (Homo sapiens) + Integrin alpha-4 (Homo sapiens), sequence (P13612 whole entry, looked up): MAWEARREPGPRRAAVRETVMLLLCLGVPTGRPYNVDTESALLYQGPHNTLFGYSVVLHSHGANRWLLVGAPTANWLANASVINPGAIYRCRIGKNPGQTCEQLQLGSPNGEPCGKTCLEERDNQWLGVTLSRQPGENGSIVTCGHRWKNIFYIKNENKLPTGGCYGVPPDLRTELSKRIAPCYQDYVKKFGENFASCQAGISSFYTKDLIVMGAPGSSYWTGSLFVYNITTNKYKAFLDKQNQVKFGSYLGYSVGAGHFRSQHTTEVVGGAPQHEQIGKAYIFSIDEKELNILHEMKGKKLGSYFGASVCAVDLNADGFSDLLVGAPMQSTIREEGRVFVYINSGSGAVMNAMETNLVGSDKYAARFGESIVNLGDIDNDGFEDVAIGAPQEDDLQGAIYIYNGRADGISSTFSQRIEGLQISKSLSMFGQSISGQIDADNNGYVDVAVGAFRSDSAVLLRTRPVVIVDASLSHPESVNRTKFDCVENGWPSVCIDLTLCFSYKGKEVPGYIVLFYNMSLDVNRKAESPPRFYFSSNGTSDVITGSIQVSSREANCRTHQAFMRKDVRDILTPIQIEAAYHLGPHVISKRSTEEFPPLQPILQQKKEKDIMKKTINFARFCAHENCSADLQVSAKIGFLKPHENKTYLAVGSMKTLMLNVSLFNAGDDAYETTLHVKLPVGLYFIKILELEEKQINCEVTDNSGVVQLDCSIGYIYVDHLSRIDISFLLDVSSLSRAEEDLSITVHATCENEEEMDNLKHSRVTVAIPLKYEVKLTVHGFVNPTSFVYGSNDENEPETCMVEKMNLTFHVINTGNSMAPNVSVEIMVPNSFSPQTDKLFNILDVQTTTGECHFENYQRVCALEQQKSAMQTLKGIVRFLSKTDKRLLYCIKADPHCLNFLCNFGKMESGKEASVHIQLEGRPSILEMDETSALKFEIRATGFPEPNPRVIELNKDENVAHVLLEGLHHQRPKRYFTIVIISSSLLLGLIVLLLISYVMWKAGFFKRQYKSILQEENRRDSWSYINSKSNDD

[8] = calorie-restriction mimetic ROS inhibitors, yeast – validation compound set, pilot screen (AID 2706;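 active means superoxide response below 65% of plate, a cut near 3 SD across the whole screen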;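 further: yeast exposed to compound for one week at 30 degrees C before staining; 100% = mean of all compound wells on the same plate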); settings: S. cerevisiae aging, superoxide DHE fluorescence; at 10 µM, stronger effect = lower value
[9] = target: Beta-adrenergic receptor kinase 1 (Homo sapiens) (UniProt P25098); assay: GRK2 binders displacing RNA aptamer, biochemical, validation, human GRK2, bead flow cytometry (AID 488806;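 active means aptamer binding inhibition above 30%, about 3 SD of noise from non-fluorescent compounds; inactive means inhibition at or below 30%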); settings: bead-bound GRK2, FAM-aptamer displacement, at 10 µM, stronger effect = higher value
Beta-adrenergic receptor kinase 1 (Homo sapiens), sequence (P25098 whole entry, looked up, the tested form may be a part): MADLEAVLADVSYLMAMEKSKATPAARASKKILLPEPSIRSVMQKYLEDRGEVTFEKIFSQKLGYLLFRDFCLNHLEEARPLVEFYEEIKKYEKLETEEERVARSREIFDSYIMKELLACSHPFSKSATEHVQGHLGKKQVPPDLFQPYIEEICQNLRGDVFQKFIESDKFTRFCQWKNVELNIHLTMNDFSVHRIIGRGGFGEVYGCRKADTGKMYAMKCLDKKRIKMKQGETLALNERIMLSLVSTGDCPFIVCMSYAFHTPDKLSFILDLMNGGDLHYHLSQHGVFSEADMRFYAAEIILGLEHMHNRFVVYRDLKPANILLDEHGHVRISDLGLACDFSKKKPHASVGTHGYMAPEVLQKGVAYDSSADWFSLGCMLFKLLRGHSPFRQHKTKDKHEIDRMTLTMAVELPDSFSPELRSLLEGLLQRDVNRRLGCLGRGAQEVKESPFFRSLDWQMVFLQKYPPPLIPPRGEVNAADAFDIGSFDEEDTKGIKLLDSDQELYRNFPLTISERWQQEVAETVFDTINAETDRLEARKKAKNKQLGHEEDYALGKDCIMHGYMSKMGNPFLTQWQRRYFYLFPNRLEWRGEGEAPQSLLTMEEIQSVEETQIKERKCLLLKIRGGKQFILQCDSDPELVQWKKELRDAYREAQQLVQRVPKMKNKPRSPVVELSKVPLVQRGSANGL

[10] = target: AP-2 complex subunit beta (Homo sapiens) (UniProt P63010); assay: beta-arrestin/AP2 interaction blockers – biochemical, validation set, GST-AP2 beads, flow cytometry, pilot screen (AID 504541); settings: FITC arrestin peptide, at 10 µM, stronger effect = higher value, AP2 beta2 appendage fragment, R879A mutant;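 further: AP2 carries R879A mutation and is captured from E. coli lysate; bead-bound FITC arrestin peptide fluorescence measuring arrestin peptide binding to AP2; 0% = DMSO wells and 100% = excess unlabeled arrestin peptide control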
AP-2 complex subunit beta (Homo sapiens), sequence (P63010 whole entry, looked up, the tested form may be a part, one chain of several): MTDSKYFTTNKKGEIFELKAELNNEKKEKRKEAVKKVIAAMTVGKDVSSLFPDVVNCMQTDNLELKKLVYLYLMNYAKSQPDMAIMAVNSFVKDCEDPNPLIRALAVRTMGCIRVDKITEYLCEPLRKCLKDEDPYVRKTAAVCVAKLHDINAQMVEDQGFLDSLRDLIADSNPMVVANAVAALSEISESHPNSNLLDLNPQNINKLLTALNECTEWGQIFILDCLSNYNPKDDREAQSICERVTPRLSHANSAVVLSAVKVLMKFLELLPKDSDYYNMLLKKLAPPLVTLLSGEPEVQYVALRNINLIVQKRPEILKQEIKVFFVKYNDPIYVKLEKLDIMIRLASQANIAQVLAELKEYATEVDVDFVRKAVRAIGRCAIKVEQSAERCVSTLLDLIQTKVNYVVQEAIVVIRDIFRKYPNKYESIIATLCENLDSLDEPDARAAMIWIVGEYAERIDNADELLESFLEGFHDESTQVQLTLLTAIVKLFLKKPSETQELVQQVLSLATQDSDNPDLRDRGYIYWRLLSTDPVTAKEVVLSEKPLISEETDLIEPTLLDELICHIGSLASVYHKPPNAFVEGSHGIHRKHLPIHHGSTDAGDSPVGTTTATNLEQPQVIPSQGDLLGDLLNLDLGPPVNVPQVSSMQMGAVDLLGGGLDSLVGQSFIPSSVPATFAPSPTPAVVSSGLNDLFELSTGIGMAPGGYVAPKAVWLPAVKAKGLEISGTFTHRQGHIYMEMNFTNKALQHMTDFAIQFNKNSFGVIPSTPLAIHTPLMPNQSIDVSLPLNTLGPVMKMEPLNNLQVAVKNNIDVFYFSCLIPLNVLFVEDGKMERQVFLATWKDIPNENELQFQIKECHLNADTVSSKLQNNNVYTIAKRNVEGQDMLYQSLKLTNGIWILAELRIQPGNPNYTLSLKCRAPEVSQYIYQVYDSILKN

[11] = cytosolic pH regulators acting via V-ATPase – S. cerevisiae, pHLuorin, HTS validation (AID 504600; in the data active means response above about 15%;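 further: plate controls were DMSO for no effect and reference compound for full effect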); settings: V-ATPase proton transport, at 10 µM, stronger effect = higher value
[12] = test system: anti-desmoglein-3 scFv antibody binding to human DSG3; assay: blockers of pathogenic pemphigus antibody–desmoglein-3 binding – biochemical, validation compound set, bead-based, flow cytometry, pilot screen (AID 588368;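 active means binding below the plate cutoff, the plate median minus 3 SD, with a reading above zero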;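 further: signal is the median channel fluorescence of bead-bound GFP antibody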); settings: Protein G beads, DSG3-Fc, scFv-GFP binding, at 10 µM, stronger effect = lower value
[13] = Nile Red efflux blockade in pump-expressing yeast – validation compound set, multiplex, phenotypic, pilot screen (AID 588506;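 active means efflux inhibition above 0.42, the validation set average plus 4 SD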;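 further: Nile Red retained in cells so higher fluorescence means more efflux inhibition; 0 = negative control wells and 1 = enniatin B 25 µM full block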); settings: S. cerevisiae pump-expressing triplex, Nile Red efflux flow cytometry; at 10 µM; stronger effect = higher value; the pumps come from Candida albicans
[14] = target: ATP-binding cassette sub-family B member 6 (Homo sapiens) (UniProt Q9NP58); assay: blockers of ABCB6-driven porphyrin uptake – K562-ABCB6 cells, flow cytometry, validation set, pilot screen (AID 588550;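 active means inhibition above the screen-wide mean plus 3 SD, about 51%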;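 further: 0% = DMSO wells and 100% = benzethonium chloride 70 µM positive control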); settings: K562-ABCB6 porphyrin accumulation, 1 h, at 10 µM, stronger effect = higher value
ATP-binding cassette sub-family B member 6 (Homo sapiens), sequence (Q9NP58 whole entry, looked up): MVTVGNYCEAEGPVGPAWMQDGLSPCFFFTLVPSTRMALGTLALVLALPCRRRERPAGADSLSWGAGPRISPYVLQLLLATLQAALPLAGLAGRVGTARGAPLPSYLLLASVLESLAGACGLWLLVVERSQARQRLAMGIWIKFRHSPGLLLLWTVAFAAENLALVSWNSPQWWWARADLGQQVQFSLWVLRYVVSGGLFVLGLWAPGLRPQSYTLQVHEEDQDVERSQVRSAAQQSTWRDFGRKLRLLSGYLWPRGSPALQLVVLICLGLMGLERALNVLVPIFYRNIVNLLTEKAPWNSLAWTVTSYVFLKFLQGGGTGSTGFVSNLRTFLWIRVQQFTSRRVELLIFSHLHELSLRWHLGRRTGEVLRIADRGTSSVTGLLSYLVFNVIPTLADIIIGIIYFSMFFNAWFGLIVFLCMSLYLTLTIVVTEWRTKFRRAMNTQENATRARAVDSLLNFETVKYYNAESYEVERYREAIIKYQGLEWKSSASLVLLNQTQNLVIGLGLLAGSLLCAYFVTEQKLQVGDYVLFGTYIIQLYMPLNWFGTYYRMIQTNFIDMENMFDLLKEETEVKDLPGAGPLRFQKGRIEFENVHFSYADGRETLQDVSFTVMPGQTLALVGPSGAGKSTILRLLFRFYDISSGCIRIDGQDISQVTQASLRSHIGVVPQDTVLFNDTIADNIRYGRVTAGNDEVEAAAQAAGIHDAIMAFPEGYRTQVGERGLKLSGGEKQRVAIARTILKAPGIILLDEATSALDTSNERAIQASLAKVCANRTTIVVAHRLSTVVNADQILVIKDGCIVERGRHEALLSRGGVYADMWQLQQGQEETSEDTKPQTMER

[15] = AML differentiation inducers, ER-HoxA9 marrow cells – cell-based, GFP/MAC1 double positive, flow cytometry, validation set, primary screen (AID 588685;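 active means differentiation response of at least 50%, scaled between solvent and reference control, from cells with both markers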;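 further: compound exposure lasts four days before antibody staining and flow analysis; 0% = DMSO wells and 100% = 5 µM fulvestrant positive control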); settings: stronger effect = higher value, normalized: vehicle 0, fulvestrant 100

c1ccc2c3c(c(CN4CCCCC4)cc2c1)COC3
inactive: percent of DMSO control GFP [1] 109% | GFP response vs DMSO [2] 116% | GFP response vs DMSO [4] 122% | GFP response, % of DMSO [5] 104% | vesicle binding response [6] 176% | inhibition [7] -8.64% | superoxide response (% of plate) [8] 116% | aptamer binding inhibition [9] -6% | inhibition [10] -17.7% | response [11] 4.2% | binding (% of control) [12] 107% | efflux inhibition (fraction of control) [13] -0.12 | inhibition [14] 11% | differentiation response [15] -14.7%
active: percent response of DMSO control [3] 127%
38%: double positive events [6]

O=C(CC(C(=O)O)c1c[nH]c2ccccc12)c1ccccc1 (stereo not given)
58.5%: double positive events [6]
inactive: percent of DMSO control GFP [1] 101% | GFP response vs DMSO [2] 109% | percent response of DMSO control [3] 98.8% | GFP response vs DMSO [4] 103% | GFP response, % of DMSO [5] 96.3% | vesicle binding response [6] 147% | inhibition [7] 10% | superoxide response (% of plate) [8] 92.2% | aptamer binding inhibition [9] 4% | inhibition [10] 11.2% | response [11] -1.72% | binding (% of control) [12] 102% | efflux inhibition (fraction of control) [13] 0.03 | inhibition [14] 3% | differentiation response [15] -5.05%

CC(=O)NCCCCCCNC(C)=O
55.5%: double positive events [6]
inactive: percent of DMSO control GFP [1] 106% | GFP response vs DMSO [2] 92.8% | percent response of DMSO control [3] 110% | GFP response vs DMSO [4] 90.3% | GFP response, % of DMSO [5] 106% | vesicle binding response [6] 198% | inhibition [7] 4.42% | superoxide response (% of plate) [8] 85.1% | aptamer binding inhibition [9] -1% | inhibition [10] -11.9% | response [11] 6% | binding (% of control) [12] 94.1% | efflux inhibition (fraction of control) [13] -0.31 | inhibition [14] 5% | differentiation response [15] -22.8%

CCOC(=O)c1ccccc1NC(=O)c1ccc(F)cc1
inactive: percent of DMSO control GFP [1] 101% | GFP response vs DMSO [2] 108% | percent response of DMSO control [3] 103% | GFP response vs DMSO [4] 92.3% | GFP response, % of DMSO [5] 91.8% | vesicle binding response [6] 102% | inhibition [7] 10.9% | superoxide response (% of plate) [8] 100% | aptamer binding inhibition [9] 3% | inhibition [10] 6.01% | response [11] -5.23% | binding (% of control) [12] 98.8% | efflux inhibition (fraction of control) [13] 0.37 | inhibition [14] 13% | differentiation response [15] -13.1%
60.4%: double positive events [6]

CC(CCc1ccccc1)NCC(O)c1ccc(O)c(C(N)=O)c1 (stereo not given)
52.5%: double positive events [6]
inactive: percent of DMSO control GFP [1] 99.5% | GFP response vs DMSO [2] 98.9% | percent response of DMSO control [3] 107% | GFP response vs DMSO [4] 109% | GFP response, % of DMSO [5] 105% | vesicle binding response [6] 175% | inhibition [7] -2.11% | superoxide response (% of plate) [8] 97.6% | aptamer binding inhibition [9] 0% | inhibition [10] -4.92% | response [11] -3.48% | binding (% of control) [12] 101% | efflux inhibition (fraction of control) [13] -0.2 | inhibition [14] 9% | differentiation response [15] -6.66%

CCN(CC)CCOC(=O)C1(C2CCCCC2)CCCCC1
50.5%: double positive events [6]
inactive: percent of DMSO control GFP [1] 110% | GFP response vs DMSO [2] 101% | percent response of DMSO control [3] 106% | GFP response vs DMSO [4] 110% | GFP response, % of DMSO [5] 108% | vesicle binding response [6] 162% | inhibition [7] 5.36% | superoxide response (% of plate) [8] 110% | aptamer binding inhibition [9] -2% | inhibition [10] -6.04% | response [11] 1.87% | binding (% of control) [12] 101% | efflux inhibition (fraction of control) [13] 0.25 | inhibition [14] -45% | differentiation response [15] -27.6%

Cc1cnc(C(=O)NCCc2ccc(S(=O)(=O)NC(=O)NC3CCCCC3)cc2)cn1
65%: double positive events [6]
inactive: percent of DMSO control GFP [1] 93.9% | GFP response vs DMSO [2] 93.8% | percent response of DMSO control [3] 110% | GFP response vs DMSO [4] 92.3% | GFP response, % of DMSO [5] 92.2% | vesicle binding response [6] 230% | inhibition [7] -9.57% | superoxide response (% of plate) [8] 95.2% | aptamer binding inhibition [9] 2% | inhibition [10] -11.4% | response [11] -3.18% | binding (% of control) [12] 104% | efflux inhibition (fraction of control) [13] -0.12 | inhibition [14] 4% | differentiation response [15] -3.43%

CN(CCc1cnn(C)c1)Cc1nc(CC2CC2)no1
58.1%: double positive events [6]
inactive: percent of DMSO control GFP [1] 101% | GFP response vs DMSO [2] 101% | percent response of DMSO control [3] 110% | GFP response vs DMSO [4] 105% | GFP response, % of DMSO [5] 105% | vesicle binding response [6] 194% | inhibition [7] -11.4% | superoxide response (% of plate) [8] 106% | aptamer binding inhibition [9] 2% | inhibition [10] 23.6% | response [11] -2.33% | binding (% of control) [12] 104% | efflux inhibition (fraction of control) [13] -0.16 | inhibition [14] 8% | differentiation response [15] -9.89%

OC[C@H]1O[C@@H](n2cnc3c(NC4CCCC4)ncnc32)[C@H](O)[C@@H]1O
inactive: percent of DMSO control GFP [1] 96.8% | GFP response vs DMSO [2] 98.9% | percent response of DMSO control [3] 98.8% | GFP response vs DMSO [4] 99.4% | GFP response, % of DMSO [5] 98.4% | vesicle binding response [6] 139% | inhibition [7] 6.29% | superoxide response (% of plate) [8] 102% | aptamer binding inhibition [9] 4% | inhibition [10] 7.18% | response [11] -1.41% | binding (% of control) [12] 104% | efflux inhibition (fraction of control) [13] 0.18 | inhibition [14] 2% | differentiation response [15] -8.27%
52.6%: double positive events [6]

COC1=CC(=O)CC(C)C12Oc1c(Cl)c(OC)cc(OC)c1C2=O (stereo not given)
42.3%: double positive events [6]
inactive: percent of DMSO control GFP [1] 105% | GFP response vs DMSO [2] 99.9% | percent response of DMSO control [3] 107% | GFP response vs DMSO [4] 103% | GFP response, % of DMSO [5] 98.7% | vesicle binding response [6] 131% | inhibition [7] 8.15% | superoxide response (% of plate) [8] 97.4% | aptamer binding inhibition [9] -1% | inhibition [10] 14.5% | response [11] 0.18% | binding (% of control) [12] 95.9% | efflux inhibition (fraction of control) [13] -0.09 | inhibition [14] 8% | differentiation response [15] -14.7%
